Laboratory results taken from PubChem BioAssay (NCI).
About 83,000 compounds went through this panel and 20% of them were active in at least one assay; those are over-represented in the sample as a whole.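 Growth was measured after 48 h exposure to one concentration of compound in 96-well plates. Values under 10 count as active.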 A number with no mark means an inactive call. Active and inactive are the calls of the source.

How the values were obtained:
Test in all cases: NCI-60 one-dose screen, 48 h (100 = growth as untreated, 0 = no growth, -100 = all killed)
SK-MEL-2 melanoma = details: 10 µM
SN12C renal = details: 10 µM
UO-31 renal = details: 10 µM
ACHN renal = details: 10 µM
CAKI-1 renal = details: 10 µM
A498 renal = details: 10 µM
MOLT-4 leukemia = details: 10 µM
TK-10 renal = details: 10 µM unless noted
CCRF-CEM leukemia = details: 10 µM
EKVX NSCLC = details: 10 µM

Compound	growth (SK-MEL-2 melanoma) [%]	growth (SN12C renal) [%]	growth (UO-31 renal)	growth (ACHN renal) [%]	growth (CAKI-1 renal) [%]	growth (A498 renal) [%]	growth (MOLT-4 leukemia) [%]	growth (TK-10 renal) [%]	growth (CCRF-CEM leukemia)	growth (EKVX NSCLC) [%]
Nc1ccccc1SC(CC(=O)c1ccccc1)c1c(Cl)cccc1Cl (stereo unspecified)	91.6	62.9	58.1%	69.4	76.9	79.1	17.2			
COc1cc(CCN=Cc2ccccc2O)c([N+](=O)[O-])cc1OC	102	103	79.3%	96.7	86.6	119	96.1	96.9		
COc1ccc(C(=O)C(Br)C(Br)C(=O)O)cc1 (stereo unspecified)	94	98.6	102%	101	112	101	105			
CCN1C(=O)/C(=C/C=C/N(C)c2ccccc2)SC1=S	82.5	94.4	94.2%		91.6	92.8	89	85.6	92%	
CCOc1ccc2[nH]c(=S)sc2c1		102	88%	111	100	94	86.7	103	98.3%	96.2
CCCNc1ccc(C2=NCCCN2)cc1	102	109	81.7%	102	101	71.7	93.7		99.1%	
C=CC[N+](C)(C)C	111	101	97%	100		106	94	92.7		
O=C(O)c1cccc([N+](=O)[O-])c1O	118	102	86.1%	104	99	109			100%	
CC(=O)c1ccc(C)c(N)c1		96	81.4%	101	92.9	95.4	103	98.5	94.3%	91.8
O=[N+]([O-])c1cccc2nsnc12	106	104			114	102	101		95.9%	
CCCC[P+](c1ccccc1)(c1ccccc1)c1ccccc1	75.7	60.1	86.9%	84.9		75.5	59.1	74.8		
O=C(Cc1ccccc1)Cc1ccccc1	90.1	104	98%	98.1	97.9	101	96.7		98.3%	
CCOC(=O)C1=C(C)NC(=O)NC1c1cccs1 (stereo unspecified)		103	87.7%	113	103	125	82.7	108	95.8%	109
CC1=CC(C)(C)NC(=S)N1c1ccc(S(=O)(=O)O)c2cccc(S(=O)(=O)O)c12		103	72.6%	99.5	115	97.6		106	94.1%	115
O=C(O)c1ccc(S(=O)(=O)O)cc1		95.2	64.4%	99.5	79	122	118	116	106%	104
CC(C)(C)c1cc(O)c(C(C)(C)C)cc1O	86.6	87.4	90.3%	92.4	84.4	58.5	73.2		80.4%	
O=c1c2ccccc2c(Br)c(Br)c2ccccc12		96.8	-35.2% (active)	53.7	56.5	113	53.6	23.6	30.7%	105
COc1ccc(-c2cc3c(nn2)-c2ccccc2C3=O)cc1	65.5	72.7	89.7%		28.9	102		32.1	28.6%	
O=c1[nH]nc(SC2CCCCC2)c(=O)[nH]1		102	77.9%	113	95	93.7	89	95.3	106%	99.5

Compound	growth (SK-MEL-2 melanoma) [%]	growth (SN12C renal) [%]	growth (UO-31 renal)	growth (ACHN renal) [%]	growth (CAKI-1 renal) [%]	growth (A498 renal) [%]	growth (MOLT-4 leukemia) [%]	growth (TK-10 renal) [%]	growth (CCRF-CEM leukemia)	growth (EKVX NSCLC) [%]
Sc1ccc(Nc2c3ccccc3nc3ccccc23)cc1	40.7	95.6	82.4%	97	92.2		94.1	104	97.1%	
O=[N+]([O-])c1ccc(Cl)c(S(=O)(=O)O)c1		103	89.3%	101	106	113	89.7	136	81.3%	111
Cc1cccc(C(=O)N(C(C)C)C(C)C)c1		96.1	94.4%	101	96.4	71.9	108	87	90.7%	95
C/C(=N\O)C1(O)CCCCC1	82.9	101	96.8%	97.7	99.3	99.1	89.8		99.4%	
CC1NC(=O)NC1CCCCCC(=O)O (stereo unspecified)	103	105		101		87.8	118	100	2.23% (active)	
CN(C)/N=C/c1ccccc1O	90.3	97.7	92.3%		96.1	94.5	95.9		100%	
OC1OC(COC(c2ccccc2)(c2ccccc2)c2ccccc2)C(O)C(O)C1O (stereo unspecified)	91.5	74	76.7%	96.9	96.5	93.7	87.6			
CCCC(C)OCC(=O)O (stereo unspecified)	104	103	86.6%		97.5	103	95	119	101%	
C=CCNc1nnc(C)s1		95.6	81.1%	96.7	119	123	168	123	105%	109
O=C(N/N=C/c1ccccc1O)Nc1nn[nH]n1	110	100	90.2%	92.8	94.8	94.9	109		98.8%	
O=S(=O)(O)CC(O)CN1CCN(CCO)CC1 (stereo unspecified)		110	91.6%	111	106	106	90.3	116	103%	119
Cc1cc(O)ccc1O		95.3	94.4%	105		103	65	123	19.1%	94.6
CC1(C)Nc2cccc3c(N=Nc4ccc(N=Nc5ccccc5)c5ccccc45)ccc(c23)N1		94.6	54.2%	77.7	88.1	103			107%	78
C/C(=C\c1cc(Cl)ccc1OCC(=O)O)[N+](=O)[O-]		122	90.5%	106	93.2	144	96.9	116	80.1%	98.2
O=C(O)CCCc1ccccc1		101	94.9%	108	108	121	98.4	98.9	102%	116
Nc1ccc(NC(=O)c2cccc(N)c2)cc1		99.5		97.8	56.4	90.6		123	88.8%	86.6
CC(=O)OC(C(=O)O)c1ccccc1 (stereo unspecified)		101	126%	106	104		95.5	117	86%	111
Cc1nc2c(ccc3ccccc32)s1		107	96.9%	111	103	115	103	119	85.7%	110
